# Giardia FBPA inh: Giardia lamblia aldolase inhibition. 290,000 compounds, 0.71% hits. Potency, µM (titrated, usually from 59.6 µM), for inactives: at the top dose activity, negative = inhibition, most hits filed as inhibitors. AID 2451. purified Giardia FBPA; further: potency means the concentration at half of the fitted maximal effect; on the % scale 0 is the no-effect control and ±100 the full control effect; nearly all actives have a fitted effect of over 55% in size
# Target sequence (A8B2U2 whole entry, looked up): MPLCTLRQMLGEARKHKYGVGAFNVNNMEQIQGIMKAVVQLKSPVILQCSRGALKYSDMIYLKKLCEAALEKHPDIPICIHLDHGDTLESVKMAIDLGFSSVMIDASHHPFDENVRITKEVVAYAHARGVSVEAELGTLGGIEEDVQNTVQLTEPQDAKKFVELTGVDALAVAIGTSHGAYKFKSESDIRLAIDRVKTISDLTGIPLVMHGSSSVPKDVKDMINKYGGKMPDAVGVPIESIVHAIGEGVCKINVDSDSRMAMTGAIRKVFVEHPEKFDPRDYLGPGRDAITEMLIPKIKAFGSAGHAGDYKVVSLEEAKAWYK
#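 Giardia FBPA (40 nM reagent) was preincubated 10 min at RT with compound (up to 57.5 uM final), then substrate plus GAPDH/TPI/NAD/arsenate coupling system with diaphorase/resazurin was added; resorufin fluorescence (525/598 nm) was read after 20 min.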
# LmPK inh: inhibitors of Leishmania mexicana pyruvate kinase; Q27686; purified LmPK, Kinase-Glo ATP luminescence, 1 h; Potency, µM (series often up to 57.5 µM), without a hit: at the top dose activity change, negative = inhibition, usual class: inhibitors; 290,000 compounds, 0.37% hits; AID 1721; further: potency means the concentration at half of the fitted maximal effect; on the % scale 0 is the no-effect control and ±100 the full control effect
#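 0.1 nM LmPK, 0.5 mM PEP, 0.1 mM ADP; 50 mM imidazole pH 7.2, 7 mM MgCl2, 50 mM KCl; 1 h RT. Kinase-Glo luminescence readout, normalized to no-enzyme (full inhibition) and uninhibited wells.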
# Shiga inhibitor: blocks Shiga toxin action in Vero cells. Vero cells, Shiga toxin protein synthesis inhibition reporter. inhibition, % at 38.7 µM. 290,000 compounds, 9.2% hits; in the data active means inhibition mostly above about 28%, no sharp cut-off; inactive means mostly below about 43%; further: 0% is about no effect
# Cycloheximide cs: affects cycloheximide protein synthesis inhibition readout, counter-screen | max response, % | 300,000 compounds, 12% hits | cell reporter, cycloheximide protein synthesis inhibition counterscreen; in the data active means max response mostly above about 13%, no sharp cut-off; inactive means mostly below about 14%; further: read at 38.3 µM for the half of the compounds with a filed dose; 0% is about no effect
# Sm TGR inh: blocks Schistosoma mansoni thioredoxin glutathione reductase. Q962Y6. purified TGR, DTNB reduction, TNB absorbance 405 nm. Potency, µM (series often up to 114 µM), for inactives: top-dose activity change, negative = inhibition, actives largely listed as inhibitors. 360,000 compounds, 3% hits. AID 485364; further: potency means the concentration at half of the fitted maximal effect; on the % scale 0 is the no-effect control and ±100 the full control effect; nearly all actives have a fitted effect of over 60% in size
#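 TGR 20 nM + NADPH 100 uM (dispensed conc.), cpd preinc 15 min RT; start with NADPH (500 uM addition) then DTNB (15 mM addition). Kinetic TNB absorbance, 405 nm filter. Four-parameter Hill fit across titration.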
# Tb PYK inh: inhibitors of Trypanosoma brucei pyruvate kinase; TbPYK enzyme, Kinase-Glo Plus ATP luminescence, 45 min; Potency, µM (highest dose often 76.8 µM), for the others: top-dose activity, negative = inhibition, usual class: inhibitors; 410,000 compounds, 0.12% hits; further: potency means the concentration at half of the fitted maximal effect; on the % scale 0 is the no-effect control and ±100 the full control effect; nearly all actives have a fitted effect of over 50% in size
#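 T. brucei PYK with substrate was exposed to pin-transferred compounds across a concentration series, then started with 130 uM ADP (final). After 45 min at room temperature, Kinase-Glo Plus luminescence was read, normalized and curve-fitted.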
# * marks the source's active call; other numbers are inactive results; i = inactive; ? = inconclusive; / = no result given; [ ] = another dose, or the depositor's remark. Only a selection was taken, and hits are over-represented in it overall. Unless noted, the call rests on the fitted dose curve; in most records, active means well fitted curve in the direction sought with a large enough effect; inconclusive means small, poorly fitted or top-dose-only effect, or another doubt; inactive means no such curve, though single readings can be large; an effect the other way counts as inactive or inconclusive.
SMILES,Giardia FBPA inh,LmPK inh,Shiga inhibitor,Cycloheximide cs,Sm TGR inh,Tb PYK inh
Cc1[nH]nc(N=CC2=C(O)CC(c3ccco3)CC2=O)c1-c1ccccc1 (stereo not drawn),-9%,1%,73,14*,?,1%
Cn1cnc2c(=O)oc3ccc(S(=O)(=O)Nc4ccc(F)cc4)cc3c21,/,/,/,/,1%,0%
O=C1/C(=C/c2ccccc2)SC(=S)N1CCCC(=O)N1CCCCC1CCO (stereo not drawn),/,11%,-3,4,-13%,4%
CCc1nnc(NC(=O)CSc2nc3ccccc3s2)s1,1%,6%,-8,3,-7%,-9%
CCN(CC(=O)Nc1cccc(OC)c1)C(=O)c1ccc(C)s1,2%,-1%,-4,-2,-7%,-24%
Cc1cc2c(cc1S(=O)(=O)Nc1cccc(Cl)c1C)OCCN2C,/,/,/,/,?,-11%
Nc1c(C(=O)N2CCCCCC2)oc2ccccc12,3%,-6%,41,21*,0%,-2%
Cc1nc(C(C)NC(=O)CCc2nnc(-c3ccsc3)o2)cs1 (stereo not drawn),1%,14%,22,0,-2%,-6%
COc1cccc(C(=O)CC2(O)C(=O)Nc3ccc(Cl)cc32)c1 (stereo not drawn),/,/,/,/,-4%,0%
Cc1ccc(CNCc2ccccc2Cl)cc1,-8%,0%,22,16*,-18%,4%
Cc1ccc(-c2nc3ccccc3c(=O)n2O)cc1,-24%,3%,19,5,-1%,2%
O=C(CC1Nc2ccccc2NC1=O)c1ccccc1 (stereo not drawn),-11%,1%,46,31*,2%[11.4 µM],/
CCOC(=O)c1cc(C(=O)NCc2ccc(Cl)cc2Cl)nn1C,1%,3%,17,-2,-1%,-8%
CCn1c(-c2cc(-c3ccc(C)cc3)nc3ccccc23)n[nH]c1=S,0%,4%,21,16*,-3%,?
O=C(Nc1ccc(N2CCCCC2)cc1)c1ccc2ccccc2n1,-17%,7%,78*,29*,-2%,-2%
CCc1cccc(NC(=O)Nc2csc3c2CCCC3)c1,/,/,/,/,6%,2%
O=C(N/N=C/c1ccc(N2CCOCC2)cc1)c1cccs1,-1%,?,79*,39*,-23%,-9%
C/C(=N\NC(=O)c1cc2ccccc2cc1O)c1ccc2c(c1)OCO2,-16%,-3%,57,18,4%,-1%
Nc1cc(C(F)(F)F)ccc1OCC1CCCO1 (stereo not drawn),5%,-1%,21*,26*,-15%,0%
Cc1cccn2c(=O)c(C=O)c(Sc3ncccn3)nc12,1%,2%,8,3,22µM*,-9%
Cc1ccc(N=Nc2ccc(O)c3ncccc23)cc1,-20%,-3%,-9,-6,1%,-13%
O=C(O)CCc1nc(-c2cccs2)no1,6%,-2%,-17,-2,7%,-5%
CCc1ccc(N2CC(C(=O)Nc3ccc4c(c3)OCCO4)CC2=O)cc1 (stereo not drawn),6%,7%,82*,31*,10%,2%
c1ccc(-c2csc(-n3cccn3)n2)cc1,0%,-1%,46,51*,0%,-4%
COc1ccccc1C(=O)Nc1sc2c(c1C(N)=O)CCCC2,-1%,5%,44,12,-1%,-4%
SMILES,Giardia FBPA inh,LmPK inh,Shiga inhibitor,Cycloheximide cs,Sm TGR inh,Tb PYK inh
O=C(Nc1ccc(OCc2cc(=O)n3ccccc3n2)cc1)c1ccccc1Cl,/,/,/,/,5%,-4%
O=C(Nc1nc2ccccc2s1)C1CCCO1 (stereo not drawn),0%,-9%,89*,47*,15%[11.4 µM],2%
CCOC(=O)N1CCN(Cc2nc(N)nc(Nc3ccc(Oc4ccccc4)cc3)n2)CC1,-8%,3%,23,15*,?,-2%
N/C(=N\NC(=O)Nc1ccc(Cl)cc1)c1ccccn1,?,0%,88*,39*,1%,4%
O=S(=O)(O)CCCS(=O)(=O)O,/,/,/,/,/,0%
COc1ccc(CCCc2n[nH]c(=S)o2)c(C)c1,8%,5%,-5,-2,12%,?
CC(O)c1cccc(NC(=O)CCCc2ccccc2)c1 (stereo not drawn),0%,6%,49*,12,14%,5%
O=C(Nc1cccc(F)c1)/C(=C/c1ccco1)NC(=O)c1ccco1,/,-10%,25,20*,45µM*,-24%
Cn1ccnc1SCC(=O)Nc1ccc(Cl)cn1,-5%,3%,31,23*,7%,-8%
Oc1ccc2ccccc2c1CNc1cnc2ccccc2c1,?,4%,92*,29*,?,/
CCCN(CCC)c1cc(C)nc2nc(-c3ccc(Cl)cc3)nn12,/,/,/,/,33%,-2%
O=C(Nc1cccc([N+](=O)[O-])c1)c1ccc2c(c1)OCCO2,-17%,-12%,89*,41*,-1%,0%
COc1cccc(C(=O)Nc2cccc(-c3nc4ncccn4c3C)c2)c1,/,/,/,/,0%,7%
Cc1cc(=O)[nH]c(COc2ccccc2)n1,-3%,-9%,-8,3,7%,-5%
CCOc1ccc(C2CC(=O)N(c3cccc(F)c3)C3=C2C(=O)OC3)cc1 (stereo not drawn),/,/,/,/,5%,6%
O=C1CCCCC1C(=O)c1cn(-c2ccc(Cl)c(Cl)c2)nn1 (stereo not drawn),0%,-2%,16,11,1%,1%
